# According to PubChem BioAssay (NCATS):
# Results filed as inconclusive are left out. Active and inactive are the calls of the source. Calls come from the whole dose curve; as a rule, active = well fitted curve in the direction sought with a large enough effect; inconclusive = small, poorly fitted or top-dose-only effect, or another doubt; inactive = no such curve, though single readings can be large; an effect the other way counts as inactive or inconclusive.
# Tested on: Nanoluciferase (engineered Oplophorus gracilirostris luciferase)
# Assay: Primary Nanoluciferase (NLuc) qHTS assay for identification of artifact compounds. (AID 1845222);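 note: NLuc secreted into diluted conditioned medium of S16 cells; 0% = DMSO and -100% = no enzyme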
# Conditions: NLuc-conditioned medium, Nano-Glo luminescence, 5 min; series mostly up to 54.1 µM; activity, negative = inhibition: at the top concentration
# Method in brief: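 S16 cell supernatant NLuc, 1:55; cpds qHTS; 15 min RT dark; Nano-Glo substrate 1:100, 5 min; luminescence; Hill fit of % inhibition.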
row,Compound,"activity, negative = inhibition"
1,COc1cc(NC(=O)c2cccc(-n3cc(NC(=O)Nc4cccc(C)c4)cn3)c2)cc(OC)c1OC,0.888% (inactive)
2,O=C(Nc1cccc(C(F)(F)F)c1)Nc1ccc(Br)cc1-c1nn[nH]n1,-9.69% (inactive)
3,C=C1C(=O)OC2/C=C(\COC(C)=O)CC/C=C(\C=O)CC(OC(=O)C(C)CC)C12 (stereo not drawn),1.04% [at 25.7 µM] (inactive)
4,COc1cc([C@H]2O[C@H](c3cc(OC)c4c(c3)OCO4)[C@H](C)[C@H]2C)cc(OC)c1OC,3.95% [at 25.7 µM] (inactive)
5,CCNC(=O)Nc1ccc(-c2nc3c(c(N4CCOCC4C)n2)CCN(C2COC2)C3)cc1 (stereo not drawn),-3.17% (inactive)
6,C[C@H](Oc1cc(-n2cnc3ccc(CN4CCN(C)CC4)cc32)sc1C(N)=O)c1ccccc1C(F)(F)F,0% (inactive)
7,C=C1CC[C@@H]2[C@](C)(CO)[C@H](O)CC[C@@]2(C)[C@@H]1/C=C/C1=CCOC1=O,-0.145% (inactive)
8,CCC(C)CC(=O)OC1C(=O)C(CO)=CC(O)C1C(C)C (stereo not drawn),-10.6% (inactive)
9,COC(CCc1ccc(O)cc1)CC(=O)CCc1ccc(O)cc1 (stereo not drawn),1.64% (inactive)
10,Cc1cccc(CC(=O)N2CCc3c2ccc(-c2cn(C)c4ncnc(N)c24)c3F)n1,-2.52% (inactive)
11,c1cc(-c2cnn3cc(-c4ccc(N5CCNCC5)cc4)cnc23)c2cccnc2c1,0% (inactive)
12,C[C@H]1CC[C@@]2(OC1)O[C@H]1CC3C4CC[C@H]5C[C@@H](O)CC[C@]5(C)C4=CC(=O)[C@]3(C)[C@H]1[C@@H]2C (stereo partly drawn),3.05% [at 25.7 µM] (inactive)
13,CCN(Cc1cc(Nc2nc(C)cn3c(-c4cn[nH]c4)cnc23)sn1)C(C)(C)CO,-1.43% (inactive)
14,C/C(=C\CCC(C)C1=CCC2(C)OC3=C(CC12)C(=O)C(O)CC3)CO (stereo not drawn),-12.7% (inactive)
15,O=C(NC1CCC1)c1ccc(C#Cc2cccc(F)c2)nc1,-2.05% (inactive)
16,C=C(C(=O)O[C@H]1C/C(C)=C/CC/C(CO)=C/[C@H]2OC(=O)C(=C)[C@H]12)C(O)CO (stereo partly drawn),3.1% (inactive)
17,C=C1C(=O)OC2/C=C(\C)CC/C=C(\C)CC(OC(C)=O)C12 (stereo not drawn),2.64% (inactive)
18,C=C(C)[C@@H]1CC[C@]2(C(=O)O)CC[C@]3(C(=O)O)[C@H](CCC4[C@@]5(C)CCC(=O)C(C)(C)C5CC[C@]43C)C12 (stereo partly drawn),-28.6% [at 25.7 µM] (inactive)
19,C=C(CCC1C(C)(O)CCC2C(C)(C)C(O)CCC12C)C(O)CO (stereo not drawn),-8.54% (inactive)
20,O=C(Nc1ccccc1)c1ccc(Nc2nnc(-c3ccc(O)cc3)c3ccccc23)cc1,-21% (inactive)

row,Compound,"activity, negative = inhibition"
1,CCC(C)C(=O)Oc1cc(C)ccc1C1(COC(=O)C(C)C)CO1 (stereo not drawn),-5.86% (inactive)
2,CC(=O)C1=CCC2C3CC=C4CC(O)CC(O)C4(C)C3C(O)CC12C (stereo not drawn),2.71% (inactive)
3,CNC(=O)c1cc(Oc2ccc(NC(=O)c3cccc(C(F)(F)F)c3)cc2)ccn1,0% (inactive)
4,C[C@H](CN(C)C)Oc1nc(Nc2cc3cccc(Cl)c3cn2)cnc1C#N,-3.24% (inactive)
5,O=C(NCCCNc1nc(Nc2cccc(CN3CCOCC3)c2)ncc1C1CC1)C1CCC1,1.78% (inactive)
6,CCOc1cc(C(C)(C)C)ccc1C1=N[C@@](C)(c2ccc(Cl)cc2)[C@@](C)(c2ccc(Cl)cc2)N1C(=O)N1CCN(CC(=O)N2CCOCC2)CC1,-0.657% (inactive)
7,CC(=O)NCc1cccc(OC[C@@H](O)CNCCc2ccc(NS(=O)(=O)c3ccccc3)cc2)c1,3.76% (inactive)
8,Cn1c(SCC(=O)N2CCC[C@H]2C(=O)Nc2ccccc2-c2ccccc2)nc2ccccc21,-2.8% (inactive)
9,CC(C)Oc1ccc(-c2cnc3c(-c4ccnc5ccccc45)cnn3c2)cc1,0.751% (inactive)
10,CN1CCN(Cc2ccc(NC(=O)Cc3ccc(Oc4cc(NC(=O)C5CC5)ncn4)cc3)cc2C(F)(F)F)CC1,-6.38% (inactive)
11,CCOc1cccc(NC(=O)c2ccc(N3CCCC3)c(C(F)(F)F)c2)c1,2.82% (inactive)
12,O=C(NCCO)c1cccc(-c2cc(Nc3ccc(OC(F)(F)F)cc3)ncn2)c1,-25.2% (inactive)
13,Cc1ccc(-c2ncccn2)c(C(=O)N2C[C@H](COc3ccc(F)cn3)CC[C@H]2C)c1,-13.2% (inactive)
14,CC(C)(C)c1ccc(C(=O)Nc2cc(Cl)c(Br)cc2C(=O)O)cc1,-7.33% (inactive)
15,CC(=O)OC1C(OC(=O)c2ccccc2)C2C(C)(C)CCC(OC(C)=O)C2(C)C23CCC(C)(C2)C(=O)CC13 (stereo not drawn),-0.247% [at 25.7 µM] (inactive)
16,CCOC(=O)CCNc1cc(N2CCc3ccccc3CC2)nc(-c2cccnc2)n1,-10.5% (inactive)
17,CC(C)(C)c1ccc(-c2nc3c(N4CCN(Cc5ccc6nccnc6c5)CC4)cccc3[nH]2)cc1,0.9% (inactive)
18,CC1CCCC(O)CCC/C=C/c2cc(OS(=O)(=O)O)cc(O)c2C(=O)O1 (stereo not drawn),-7.81% (inactive)
19,Fc1ccc(-c2nc(C3CCNCC3)sc2-c2ccnc(NC3CC3)n2)cc1,3.12% (inactive)

# Tested on: not listed separately
# Assay: Primary redox qHTS assay for identification of artifact compounds. (AID 1845223);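 note: 0% = DMSO and 100% = reference compound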
# Conditions: Amplex Red/HRP redox cycling with DTT, fluorescence; series mostly up to 53.8 µM; redox activity (% of DA3003): at the top concentration
# Method in brief: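 Redox-cycling detection via DTT (250 uM final) oxidation coupled to Amplex Red (25 uM)/HRP (250 mU/mL) in HBSS. 15 min preincubation plus 30 min after DTT, room temperature. Ex/Em 525/598 nm; 4-parameter Hill fit against DMSO and 10 uM DA3003.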
row,Compound,redox activity (% of DA3003)
1,COc1cc(NC(=O)c2cccc(-n3cc(NC(=O)Nc4cccc(C)c4)cn3)c2)cc(OC)c1OC,-0.687% (inactive)
2,O=C(Nc1cccc(C(F)(F)F)c1)Nc1ccc(Br)cc1-c1nn[nH]n1,-4.56% (inactive)
3,C=C1C(=O)OC2/C=C(\COC(C)=O)CC/C=C(\C=O)CC(OC(=O)C(C)CC)C12 (stereo not drawn),8.4% [at 25.6 µM] (inactive)
4,COc1cc([C@H]2O[C@H](c3cc(OC)c4c(c3)OCO4)[C@H](C)[C@H]2C)cc(OC)c1OC,1.1% [at 25.6 µM] (inactive)
5,CCNC(=O)Nc1ccc(-c2nc3c(c(N4CCOCC4C)n2)CCN(C2COC2)C3)cc1 (stereo not drawn),8.36% (inactive)
6,C[C@H](Oc1cc(-n2cnc3ccc(CN4CCN(C)CC4)cc32)sc1C(N)=O)c1ccccc1C(F)(F)F,13.1% (inactive)
7,C=C1CC[C@@H]2[C@](C)(CO)[C@H](O)CC[C@@]2(C)[C@@H]1/C=C/C1=CCOC1=O,-9.41% (inactive)
8,CCC(C)CC(=O)OC1C(=O)C(CO)=CC(O)C1C(C)C (stereo not drawn),4.11% (inactive)
9,COC(CCc1ccc(O)cc1)CC(=O)CCc1ccc(O)cc1 (stereo not drawn),-5.41% (inactive)
10,Cc1cccc(CC(=O)N2CCc3c2ccc(-c2cn(C)c4ncnc(N)c24)c3F)n1,-2.94% (inactive)
11,c1cc(-c2cnn3cc(-c4ccc(N5CCNCC5)cc4)cnc23)c2cccnc2c1,-0.462% (inactive)
12,C[C@H]1CC[C@@]2(OC1)O[C@H]1CC3C4CC[C@H]5C[C@@H](O)CC[C@]5(C)C4=CC(=O)[C@]3(C)[C@H]1[C@@H]2C (stereo partly drawn),13% [at 25.6 µM] (inactive)
13,CCN(Cc1cc(Nc2nc(C)cn3c(-c4cn[nH]c4)cnc23)sn1)C(C)(C)CO,5.64% (inactive)
14,C/C(=C\CCC(C)C1=CCC2(C)OC3=C(CC12)C(=O)C(O)CC3)CO (stereo not drawn),14.1% (inactive)
15,O=C(NC1CCC1)c1ccc(C#Cc2cccc(F)c2)nc1,-7.71% (inactive)
16,C=C(C(=O)O[C@H]1C/C(C)=C/CC/C(CO)=C/[C@H]2OC(=O)C(=C)[C@H]12)C(O)CO (stereo partly drawn),4.65% (inactive)
17,C=C1C(=O)OC2/C=C(\C)CC/C=C(\C)CC(OC(C)=O)C12 (stereo not drawn),10.8% (inactive)
18,C=C(C)[C@@H]1CC[C@]2(C(=O)O)CC[C@]3(C(=O)O)[C@H](CCC4[C@@]5(C)CCC(=O)C(C)(C)C5CC[C@]43C)C12 (stereo partly drawn),-2.64% [at 25.6 µM] (inactive)
19,C=C(CCC1C(C)(O)CCC2C(C)(C)C(O)CCC12C)C(O)CO (stereo not drawn),-3.7% (inactive)
20,O=C(Nc1ccccc1)c1ccc(Nc2nnc(-c3ccc(O)cc3)c3ccccc23)cc1,-4.58% (inactive)

row,Compound,redox activity (% of DA3003)
1,CCC(C)C(=O)Oc1cc(C)ccc1C1(COC(=O)C(C)C)CO1 (stereo not drawn),7.46% (inactive)
2,CC(=O)C1=CCC2C3CC=C4CC(O)CC(O)C4(C)C3C(O)CC12C (stereo not drawn),1.57% (inactive)
3,CNC(=O)c1cc(Oc2ccc(NC(=O)c3cccc(C(F)(F)F)c3)cc2)ccn1,15.9% (inactive)
4,C[C@H](CN(C)C)Oc1nc(Nc2cc3cccc(Cl)c3cn2)cnc1C#N,-9.39% (inactive)
5,O=C(NCCCNc1nc(Nc2cccc(CN3CCOCC3)c2)ncc1C1CC1)C1CCC1,15.6% (inactive)
6,CCOc1cc(C(C)(C)C)ccc1C1=N[C@@](C)(c2ccc(Cl)cc2)[C@@](C)(c2ccc(Cl)cc2)N1C(=O)N1CCN(CC(=O)N2CCOCC2)CC1,3.98% (inactive)
7,CC(=O)NCc1cccc(OC[C@@H](O)CNCCc2ccc(NS(=O)(=O)c3ccccc3)cc2)c1,19.8% (inactive)
8,Cn1c(SCC(=O)N2CCC[C@H]2C(=O)Nc2ccccc2-c2ccccc2)nc2ccccc21,16.2% (inactive)
9,CC(C)Oc1ccc(-c2cnc3c(-c4ccnc5ccccc45)cnn3c2)cc1,-0.385% (inactive)
10,CN1CCN(Cc2ccc(NC(=O)Cc3ccc(Oc4cc(NC(=O)C5CC5)ncn4)cc3)cc2C(F)(F)F)CC1,4.6% (inactive)
11,CCOc1cccc(NC(=O)c2ccc(N3CCCC3)c(C(F)(F)F)c2)c1,-2.7% (inactive)
12,O=C(NCCO)c1cccc(-c2cc(Nc3ccc(OC(F)(F)F)cc3)ncn2)c1,18.8% (inactive)
13,Cc1ccc(-c2ncccn2)c(C(=O)N2C[C@H](COc3ccc(F)cn3)CC[C@H]2C)c1,13% (inactive)
14,CC(C)(C)c1ccc(C(=O)Nc2cc(Cl)c(Br)cc2C(=O)O)cc1,7.55% (inactive)
15,CC(=O)OC1C(OC(=O)c2ccccc2)C2C(C)(C)CCC(OC(C)=O)C2(C)C23CCC(C)(C2)C(=O)CC13 (stereo not drawn),7.33% [at 25.6 µM] (inactive)
16,CCOC(=O)CCNc1cc(N2CCc3ccccc3CC2)nc(-c2cccnc2)n1,7.32% (inactive)
17,CC(C)(C)c1ccc(-c2nc3c(N4CCN(Cc5ccc6nccnc6c5)CC4)cccc3[nH]2)cc1,-0.176% (inactive)
18,CC1CCCC(O)CCC/C=C/c2cc(OS(=O)(=O)O)cc(O)c2C(=O)O1 (stereo not drawn),11.7% (inactive)
19,Fc1ccc(-c2nc(C3CCNCC3)sc2-c2ccnc(NC3CC3)n2)cc1,-2.23% (inactive)
